HT1080NT lethal – kills 2HG-producing HT-1080-NT fibrosarcoma cells; HT-1080-NT fibrosarcoma viability, CellTiter-Glo ATP luminescence, 48 h; Potency, µM (doses to about 46.1 µM), for the others: top-dose activity, negative = less viability, usual class: cytotoxic; 1.6% of 360,000 active;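 also: NT is the 2HG producing partner of a matched IDH1 knockdown line; potency is read from the fitted curve at half-maximal effect; 0% = DMSO-treated cells and -100% = media-only wells without cells; nearly all actives have a fitted effect of over 55% in size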
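Viability by CellTiter-Glo luminescence after 48 h compound exposure at 37C of HT-1080-NT cells (750/well, RPMI, 5% FBS). % activity scaled between DMSO wells and medium-only wells, then curve-fitted and categorized by curve class.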
IL-1B inflam inh – blocks inflammasome-driven IL-1 beta release; activity change, % at 57.5 µM; 4.7% of 360,000 active; THP-1 LPS/ATP IL-1B secretion, AlphaLISA, 16 h; stronger effect = lower value; AID 743279; in the data active = activity change below about -50%; inconclusive = mostly about -30% to -49%
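Secreted IL-1B measured by AlphaLISA bead assay after 16 h compound exposure of THP-1 cells; compounds (final up to 57.5 uM) added 1 h before LPS (250 ng/mL) and ATP (1.25 mM) stimulation; lower signal means less secretion.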
HT1080 IDH1KD tx – toxicity to HT-1080 IDH1 knockdown cells (counter line); HT-1080 IDH1 knockdown viability, ATP luminescence, 48 h; Potency, µM (highest dose often 46.1 µM), inactives show at the highest dose activity, negative = toxicity, usual class: cytotoxic; 2% of 360,000 active;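 also: potency is read from the fitted curve at half-maximal effect; 0% = DMSO wells and -100% = cell-free medium wells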
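After a 2 h attachment period, IDH1KD HT-1080 cells took pin-transferred compound for 48 h at 37 °C; ATP-based luminescence after 10 min room-temperature reagent incubation reported viability.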
TDP1 cell CPT – DT40-hTDP1 cell growth loss with CPT. chicken DT40 Tdp1-/-;hTDP1 cells + 20 nM CPT, ATP luminescence, 48 h. Potency, µM (highest dose often 46.2 µM), inactives show at the top dose activity change, negative = growth inhibition, actives largely listed as inhibitors. 12% of 420,000 active. AID 686979; also: potency is read from the fitted curve at half-maximal effect; nearly all actives have a fitted effect of over 55% in size
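Cell growth measured by CellTiter-Glo luminescence after a minimum 48 h, 37 C compound exposure with 20 nM CPT in Tdp1-knockout DT40 cells stably expressing hTDP1, seeded 400/well; qHTS titration format.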
TDP1 cell noCPT – qHTS for Inhibitors of human tyrosyl-DNA phosphodiesterase 1 (TDP1): qHTS in cells in absence of CPT; DT40 Tdp1-/- hTDP1 cells, no CPT, ATP luminescence, 48 h; Potency, µM (titrated, usually from 46.2 µM), for the others: at the top dose activity change, negative = growth inhibition, actives largely listed as inhibitors; 15% of 420,000 active; AID 686978, 2013; also: potency is read from the fitted curve at half-maximal effect; nearly all actives have a fitted effect of over 55% in size
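No-CPT arm: Tdp1-/-;hTDP1 DT40 cells (400/well) plus compounds, incubated ≥48 hr at 37 °C. Readout CellTiter-Glo luminescence.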
uPA surface inh – cell surface uPA generation inhibition; Potency, µM (top dose mostly 38.3 µM), for the others: top-dose activity change, negative = inhibition, actives largely listed as inhibitors; AID 540303; 0.31% of 330,000 active; cell surface uPA generation assay, qHTS; active = well fitted inhibition curve with a large enough effect; inconclusive = small, poorly fitted or top-dose-only effect; inactive = no such curve, though single readings can be large or run the other way; tested in mouse RAW 264.7 cells; also: potency is read from the fitted curve at half-maximal effect; nearly all actives have a fitted effect of over 55% in size
Active calls of the source: *; ? = inconclusive; · = not tested or not shown; [ ] = another dose, or the depositor's remark. Rows were chosen to be rich in hits. Some 19% of all compounds tested hit in one or more screens of this group. Unless noted, calls follow the shape of the dose curve; as a rule, active = well fitted curve in the direction sought with a large enough effect; inconclusive = small, poorly fitted or top-dose-only effect, or another doubt; inactive = no such curve, though single readings can be large; an effect the other way counts as inactive or inconclusive. Unless noted, % is scaled to controls: 0 for no effect and ±100 for the full control effect.

SMILES	HT1080NT lethal	IL-1B inflam inh	HT1080 IDH1KD tx	TDP1 cell CPT	TDP1 cell noCPT	uPA surface inh
O=C(Nc1ccccn1)c1ccc(-c2ccccc2)cc1	?	-59*	?	9%	?	-13%
CC1=C(C(=O)OC2CCCC2)C(c2c(Cl)cccc2Cl)CC(=O)N1 (configuration not stated)	·	·	·	?	26µM*	·
COc1cc(NC(=O)COn2nnc3ccc(S(C)(=O)=O)cc32)cc(OC)c1	-6%	-17	-7%	1%	-23%	-7%
CCCCNC(=O)C1(C)CCN1C(=O)c1cc(C)n(C(C)(C)C)n1 (configuration not stated)	24%	11	2%	?	?	·
CCCS(=O)(=O)NCc1c(C)ncc2c1CCN(C(=O)c1c(F)ccc(F)c1F)C2	·	·	·	4%[9.04 µM]	0%	·
CCCNC(=O)Cn1nc(-c2ccc(C)c(C)c2)c2cnc3ccc(F)cc3c21	·	·	·	?	-21%	·
CC1(C(=O)Nc2ccc(F)cc2F)CCN1C(=O)CCC1CCCC1 (configuration not stated)	?	0	2%	?	23µM*	·
C/C(Cl)=C/CSc1nc2c(c(=O)[nH]c(=O)n2C)n1C(C)C	-12%	29	-2%	?	16µM*	-9%
CCN=c1scc(-c2ccc3c(c2)NC(=O)CO3)n1N=C1CCCC1	?	-5	?	?	8.2µM*	-2%
COC(=O)c1sccc1NC(=O)COc1ccccc1Cl	-17%	30	-25%	0%	1%	2%
Cc1ncc2c(n1)NC(=O)NC2	10%	-20	8%	9%	8%	-5%
COc1ccc(/C(N)=N/OC(=O)c2cccc([N+](=O)[O-])c2)cc1OC	11%	-23	11%	-26%	-29%	-1%
CC(C)Cn1c(=O)c2ccccc2n2c(CCC(=O)NC(C)c3ccccc3)nnc12 (configuration not stated)	·	·	·	6%	-2%	·
CCc1ccccc1NC(=O)c1ccc(F)c(S(=O)(=O)N2CCN(c3ccccc3OC)CC2)c1	·	·	·	15µM*	13µM*	·
CCc1c(C(C)S(=O)(=O)c2ccc(C)cc2)[nH]c(=O)n1-c1ccc(C)cc1 (configuration not stated)	6%	-10	-2%	?	29µM*	-1%
O=C(O)c1cc(O)c2c(c1)[C@@H]([C@H]1c3cc(C(=O)O)cc(O)c3C(=O)c3c(O[C@@H]4O[C@H](CO)[C@@H](O)[C@H](O)[C@H]4O)cccc31)c1cccc(O[C@@H]3O[C@H](CO)[C@@H](O)[C@H](O)[C@H]3O)c1C2=O	-23%	18	-25%	6.5µM*	?	-7%
O=C(c1cc(Br)ccc1O)N1CCN(S(=O)(=O)Cc2ccccc2)CC1	-26%	0	-3%	?	12µM*	?
Cc1nn(Cc2ccc(C(=O)Nc3ccccc3C(F)(F)F)o2)c(C)c1Br	-10%	14	-6%	?	?	5%
O=C(NCCNC(=O)c1ccc(-c2cc(Cl)ccc2Cl)o1)c1cnccn1	-3%	-8	0%	?	21µM*	·
O=C(NCc1ccco1)/C(=C/c1cccc(C(F)(F)F)c1)c1nc2ccccc2[nH]1	?	-115*	?	9.2µM*	5.8µM*	-10%
CCCSc1nsc(NC(=O)C(c2ccccc2)c2ccccc2)n1	?	-9	?	18µM*	29µM*	-5%
COc1ccc(S(=O)(=O)N=N/C=C2\C=CC=CN2O)cc1OC	-5%	-21	-22%	-11%	-1%	·
O=C(CSc1nc2nccnc2c(=O)n1CCc1c[nH]c2ccccc12)Nc1ccccc1	·	·	·	21µM*	15µM*	·
COc1cc(OC)c(OC)cc1CNc1cc(C)ccc1OC	?	-23	-28%	?	?	-11%
CC(=O)Oc1cccc(N2C(=O)c3cccc4c([N+](=O)[O-])ccc(c34)C2=O)c1	-2%	-95*	-2%	2.3µM*	2.9µM*	?
SMILES	HT1080NT lethal	IL-1B inflam inh	HT1080 IDH1KD tx	TDP1 cell CPT	TDP1 cell noCPT	uPA surface inh
CCOc1ccc(NC(=O)c2cnc(N3CCCCC3)c3ccccc23)cc1	·	·	·	21µM*	13µM*	·
Cn1c(=O)cc(SCC(=O)N2CCN(c3ccc(F)cc3)CC2)c2ccc(Cl)cc21	·	·	·	-10%	-3%	·
O=S(=O)(Nc1ccc(F)c(C(F)(F)F)c1)c1ccc(N2CCCCS2(=O)=O)cc1	·	·	·	21µM*	12µM*	·
CCN1CCN(CC(=O)Nc2ccc(C(C)=O)cc2)CC1	19%	6	9%	2%	5%	2%
CCn1cc(CN2CCCC(CO)(Cc3ccc(F)cc3)C2)c2ccccc21 (configuration not stated)	?	-65*	18µM*	?	?	2%
CN1CCN(C(=O)CCn2c(=O)c3cccn3c3cccnc32)CC1	10%	20	5%	2%	2%	2%
Cc1cnc(C(=O)N2CCN(c3ccc(C(F)(F)F)cn3)CC2)cn1	0%	33	0%	-1%	-16%	-1%
CCN(CC)C(=O)c1cc([N+](=O)[O-])cc2c1-c1ccc([N+](=O)[O-])cc1C2=C(C#N)C#N	-13%	-16	-4%	0.65µM*	16µM*	-4%
O=S1(=O)CCOCCCN1Cc1cccc(Cl)c1	·	·	·	-72%	?	·
CCCC(=O)N1CCC1(C)C(=O)Nc1ncc(C(=O)OC)s1 (configuration not stated)	?	29	?	1%	-7%	·
O=C(Cc1csc(-c2ccccc2)n1)Nc1ccc(C(F)(F)F)cc1	-7%	10	-7%	-30%	?	9%
CCOC(=O)c1cccc(NS(=O)(=O)c2ccc3[nH]c4c(c3c2)CCCC4)c1	·	·	·	23µM*	?	·
Cc1ccccc1Oc1nc2c(C)cccn2c(=O)c1/C=C(\C#N)C(=O)Nc1c(C)n(C)n(-c2ccccc2)c1=O	-29%	?	-19%	21µM*	21µM*	-8%
